# High-throughput results deposited in PubChem BioAssay by several laboratories.
# Only some compounds are listed: those with a hit (about 4.4% of all), similar ones and a draw of the others.
# TIM10 inh – growth inhibitors of isogenic TIM10 control yeast, primary screen, counter-screen for tim10-1 yeast inhibitor project, luminescence, uHTS; 1.4% of 330,000 active; S. cerevisiae TIM10 strain growth, BacTiter-Glo luminescence, 24 h; inhibition, % at 10 µM;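 active = inhibition of 40% or more at the single tested concentration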;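 note: wild-type TIM10 isogenic control strain grown at permissive 25 °C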
# SUMO Mot1 rescue – yeast Mot1-301 growth rescue at high temperature, primary screen, SUMOylation pathway inhibitor project, S. cerevisiae, ATP luminescence, 38.5C | S. cerevisiae Mot1-301 growth rescue; percent above DMSO median, 100 means doubled | growth rescue, % at 18.8 µM | 1% of 320,000 active | AID 2716, 2010;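 active = every valid replicate shows activation above 250% relative to neutral control wells; inactive = the rest, any valid replicate at or below 250%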
# PfHsp90 set2 – growth inhibition of PfHsp90-expressing yeast, primary screen, antimalarial PfHsp90 inhibitor project, S. cerevisiae, BacTiter-Glo luminescence, single point, set 2; BacTiter-Glo ATP, 48 h; yeast lacking PDR1 and PDR3 efflux regulators; inhibition, % at 9.4 µM; 0.32% of 310,000 active; AID 504621, 2011;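 active = every replicate shows inhibition above about 80%, whatever the replicate mean, limit read from the data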
# tim23-1 inh – growth inhibitors of tim23-1 mutant yeast, primary screen, luminescence, uHTS. S. cerevisiae tim23-1 growth, BacTiter-Glo luminescence, 24 h. inhibition, % at 20 µM. 1.3% of 330,000 active. AID 463212, 2010;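 active = growth inhibition of the mutant yeast at or above 50%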;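 note: temperature-sensitive mutant grown at 25 °C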
# tim10-1 inh – growth inhibitors of tim10-1 mutant yeast, primary screen, luminescence, uHTS; 2.2% of 330,000 active; inhibition, % at 20 µM; AID 463190, 2010; S. cerevisiae tim10-1 ts strain growth, BacTiter-Glo, 24 h;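 active = inhibition of at least 40%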;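 note: mutant grown at 25 °C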
# tim10-1 confirm – growth inhibitors of tim10-1 mutant yeast, confirmation, single concentration, luminescence, S. cerevisiae; shares compounds with tim10-1 inh; S. cerevisiae tim10-1 ts strain growth, BacTiter-Glo, 24 h; inhibition, % at 20 µM; 56% of 7,400 active; AID 463213, 2010;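 active = inhibition of yeast growth at or above a set limit in either of two repeat tests at 20 µM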;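 note: tim10-1 mutant grown at permissive 25 °C to find synthetic lethal compounds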
# A number is an active result; 0 = inactive; - = not tested or not shown.
SMILES,TIM10 inh,SUMO Mot1 rescue,PfHsp90 set2,tim23-1 inh,tim10-1 inh,tim10-1 confirm
O=C(Cc1cccs1)N1CCN=C1SCc1ccccc1Cl,0,0,-,0,40,34
CCCc1cc(C(=O)NNC(=S)NCC)c2ccccc2n1,0,0,0,0,0,-
COc1ccc(-c2[nH]ncc2N=Nc2cc(C)cc(C)c2)cc1,0,0,0,0,0,-
CN1C(C(=O)Nc2ccc(OC(F)(F)F)cc2)=CC(c2cccs2)=NS1(=O)=O,0,0,0,0,41,39
COc1ccccc1N1CCN(C(=S)Nc2ccccc2)CC1,0,0,0,0,0,-
Cc1cccc(C(=O)Nc2ccccc2C(=O)NCc2ccco2)c1,0,0,0,0,0,-
Cc1ccc(S(=O)(=O)c2nc(S(C)(=O)=O)sc2N2CCCCC2C)cc1 (centres undefined),0,0,0,0,41.6,42.7
Cc1ccnn1CCC(=O)N1CCCC(Nc2ccc(F)c(F)c2)C1 (centres undefined),0,0,0,0,0,-
CCOc1cc(/C=C2\CN(CC)C/C(=C\c3ccc(O)c(OCC)c3)C2=O)ccc1O,0,0,0,0,49,0
COc1cc(OC)cc(C(=O)NC(=S)NNC(=O)Cc2cccs2)c1,0,0,0,0,40,0
Clc1ccc(Cn2ncc3c(N4CCCCC4)ncnc32)cc1,0,0,0,0,0,-
S=c1nc(C2CCCCC2)n(-c2ccccc2)[nH]1,0,0,0,0,44,0
O=C(CCCOc1ccccc1)NN1C(=O)NC2(CCCCC2)C1=O,0,0,-,0,0,-
N#C/C(=C/c1ccc(O)c([N+](=O)[O-])c1)C(=O)Nc1ccccc1,0,0,0,0,40,0
CCCN1C(=O)S/C(=C/c2ccc(N3CCOCC3)o2)C1=O,0,0,0,0,41,38
Cc1ccc(F)c(NC(=O)c2c(-c3ccccc3)noc2C)c1,0,0,0,0,47,43
COc1ccccc1N1CCN(CCCCOc2ccc(C)cc2C)CC1,0,0,0,0,0,-
COc1ccc(S(=O)(=O)N2CCC(C(N)=O)CC2)cc1C(=O)N1CCCCCC1,0,0,0,0,0,-
COc1ccc(OC)c(NC(=O)CCNS(=O)(=O)c2cc(Br)cnc2N)c1,0,0,0,0,0,-
CCn1ccnc1CN1CCc2c([nH]c3ccccc23)C1C(C)(C)C (centres undefined),0,0,0,0,46.7,0
CCN(C(=O)Cn1c(=O)oc2ccccc21)c1cccc(C(F)(F)F)c1,0,-,0,0,0,-
CC[n+]1c(C)sc2c(C)cc(C)cc21,0,0,0,0,42,34
CCOC(=O)c1c(NC(=O)CN2CCOCC2)sc2c1CC(C)(C)OC2,0,0,-,0,0,-
CC1(C)CC(NC(=O)c2cc(COc3cccc(C(F)(F)F)c3)on2)CCO1 (centres undefined),0,0,0,0,48,0
CCOc1ccc(NC(=O)C2=NN(c3ccccc3)C(=O)CC2)cc1S(=O)(=O)N1CCCCC1,0,0,0,0,0,-
S=C(NCc1ccncc1)Nc1cccc(Cl)c1,0,0,0,0,0,-
C=C1/C(=C\C=C2/CCC[C@]3(C)[C@@H]([C@H](C)CCCC(C)(C)O)CC[C@@H]23)C[C@@H](O)C[C@@H]1O,0,0,-,0,47.8,0
Cc1cc(C)c2sc(C)[n+](CCCS(=O)(=O)[O-])c2c1,0,-,0,0,0,-
CC(C)Cc1ccc([C@H](C)C(=O)O)cc1,0,0,0,0,0,-
Nc1c(C(=O)NC2CCCC2)sc2nc(-c3cccs3)ccc12,0,-,0,0,40,32
